Experimental data reported in PubChem BioAssay.
Calls of active or inactive are those of the source.

Columns and labels:
[1] = anti-His antibody binders, primary screen, artefact control for SMM control protein annotation, biochemical, small-molecule microarray, 635 nm fluorescence (AID 1128); details: anti-His Alexa647 antibody binding, higher = more signal;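 further: score merges feature fluorescence with signal-to-noise for each printed compound spot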
[2] = test system: Human papillomavirus type 1a E7 protein (residues 1-88); assay: HPV1a E7 small-molecule binders, primary screen, biochemical, small-molecule microarray, residues 1-88, 635 nm (AID 1129); details: small-molecule microarray binding, fluorescence 635 nm; higher = more signal
[3] = target: Focal adhesion kinase 1 (Homo sapiens) (UniProt Q05397); assay: small-molecule microarray binders of FAK, primary screen, biochemical, 635/667 nm fluorescence, BSA, DTT (AID 1130); details: PTK2 binding, 635 nm fluorescence, higher = more signal;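 further: composite of spot emission at 667 nm and signal to noise over triplicate slides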
Focal adhesion kinase 1 (Homo sapiens), sequence (Q05397 whole entry, looked up): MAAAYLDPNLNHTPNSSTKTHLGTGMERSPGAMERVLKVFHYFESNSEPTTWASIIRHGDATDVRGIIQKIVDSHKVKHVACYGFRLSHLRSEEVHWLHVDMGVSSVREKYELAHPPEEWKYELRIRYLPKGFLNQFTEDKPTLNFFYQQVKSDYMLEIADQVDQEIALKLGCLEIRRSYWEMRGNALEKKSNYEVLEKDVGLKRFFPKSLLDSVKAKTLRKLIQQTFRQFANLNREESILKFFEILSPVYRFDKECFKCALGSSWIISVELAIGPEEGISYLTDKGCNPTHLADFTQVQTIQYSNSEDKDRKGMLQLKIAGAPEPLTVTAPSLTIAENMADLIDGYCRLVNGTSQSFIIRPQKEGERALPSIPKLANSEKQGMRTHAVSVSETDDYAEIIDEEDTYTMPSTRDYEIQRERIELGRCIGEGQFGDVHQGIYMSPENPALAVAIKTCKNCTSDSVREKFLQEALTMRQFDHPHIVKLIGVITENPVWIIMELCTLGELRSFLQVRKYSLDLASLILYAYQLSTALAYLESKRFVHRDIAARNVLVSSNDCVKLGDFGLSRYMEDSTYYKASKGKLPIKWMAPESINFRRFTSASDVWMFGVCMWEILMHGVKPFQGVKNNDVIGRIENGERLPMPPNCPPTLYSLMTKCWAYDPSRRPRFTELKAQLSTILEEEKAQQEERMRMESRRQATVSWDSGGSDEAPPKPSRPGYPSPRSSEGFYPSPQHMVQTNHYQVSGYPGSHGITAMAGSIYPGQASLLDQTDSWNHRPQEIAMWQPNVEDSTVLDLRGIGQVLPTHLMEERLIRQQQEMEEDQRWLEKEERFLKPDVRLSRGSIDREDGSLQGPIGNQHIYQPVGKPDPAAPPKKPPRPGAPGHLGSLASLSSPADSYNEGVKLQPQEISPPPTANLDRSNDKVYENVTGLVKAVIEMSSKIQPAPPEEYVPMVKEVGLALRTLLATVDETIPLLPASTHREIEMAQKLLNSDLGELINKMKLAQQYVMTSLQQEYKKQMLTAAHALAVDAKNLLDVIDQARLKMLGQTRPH

[4] = test system: Fibrinogen (Alexa647-labelled); assay: fibrinogen binders on compound microarrays, profiling panel, artefact control for SMM control-protein annotation, biochemical, small-molecule microarray, 635/667 nm fluorescence (AID 1131); details: fibrinogen-A647 binding fluorescence, higher = more signal;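 further: z-score merges 667 nm fluorescence with per-spot signal-to-noise over triplicate slides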
[5] = target: Follistatin (Homo sapiens) (UniProt P19883); assay: follistatin binders on small-molecule microarrays, primary screen, biochemical, small-molecule microarray, 635/667 nm fluorescence (AID 1132); details: FST binding, 635 nm fluorescence, higher = more signal
Follistatin (Homo sapiens), sequence (P19883 whole entry, looked up): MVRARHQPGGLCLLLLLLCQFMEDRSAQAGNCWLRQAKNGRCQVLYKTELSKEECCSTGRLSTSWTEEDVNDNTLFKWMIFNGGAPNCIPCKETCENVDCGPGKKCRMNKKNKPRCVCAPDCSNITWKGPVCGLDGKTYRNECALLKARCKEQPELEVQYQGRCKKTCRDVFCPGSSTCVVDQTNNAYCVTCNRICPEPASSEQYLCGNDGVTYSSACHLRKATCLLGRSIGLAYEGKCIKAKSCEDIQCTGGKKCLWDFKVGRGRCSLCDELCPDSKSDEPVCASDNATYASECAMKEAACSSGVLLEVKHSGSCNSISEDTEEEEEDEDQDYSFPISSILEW

[6] = target: Fibroblast growth factor 2 (Homo sapiens) (UniProt P09038); assay: FGF2 binders on small-molecule microarrays, primary screen, biochemical, small-molecule microarray, 635/667 nm fluorescence (AID 1133); details: small-molecule microarray binding, FGF2, fluorescence 635/667; higher = more signal
Fibroblast growth factor 2 (Homo sapiens), sequence (P09038 whole entry, looked up): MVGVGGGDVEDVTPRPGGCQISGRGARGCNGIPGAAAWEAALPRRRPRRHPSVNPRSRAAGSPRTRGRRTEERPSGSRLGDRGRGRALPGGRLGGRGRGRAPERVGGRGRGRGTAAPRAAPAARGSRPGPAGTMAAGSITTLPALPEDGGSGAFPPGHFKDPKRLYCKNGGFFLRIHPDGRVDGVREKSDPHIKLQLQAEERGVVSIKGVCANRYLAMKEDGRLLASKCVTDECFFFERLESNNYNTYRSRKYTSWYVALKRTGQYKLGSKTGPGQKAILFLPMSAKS

[7] = mitochondrial membrane potential change in A549 cells, profiling panel, cell-based, JC-1 fluorescence, basal, 24 h, 100 nL (AID 1138); details: higher = more signal;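 further: A549 lung adenocarcinoma cells under basal conditions with no added stimulus; test concentration not given here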
Lefty1 = Lefty1 binders on small-molecule microarrays, primary screen, biochemical, small-molecule microarray, 635/667 nm fluorescence (AID 1139); details: small-molecule microarray binding, fluorescence 635/667; higher = more signal
[8] = test system: wheat germ agglutinin (Triticum aestivum), Alexa647-labelled; assay: wheat germ agglutinin binders on compound microarrays, profiling panel, artefact control for SMM control-protein annotation, biochemical, small-molecule microarray, 635/667 nm fluorescence (AID 1140); details: WGA-A647 binding, 635 nm fluorescence, higher = more signal;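 further: score merges 667 nm feature emission with signal to noise over triplicate slides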
[9] = target: Luciferin 4-monooxygenase (Photinus pyralis) (UniProt P08659); assay: firefly luciferase enzyme inhibitors, primary screen, biochemical, luminescence, purified enzyme, 2006 set (AID 1141); details: SteadyGlo luminescence, 30 min, higher = more signal, called active from +8 up or from −8 down;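 further: cell-free assay with purified firefly luciferase at 100 ng per well in PBS; test concentration not given here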
Luciferin 4-monooxygenase (Photinus pyralis), sequence (P08659 whole entry, looked up): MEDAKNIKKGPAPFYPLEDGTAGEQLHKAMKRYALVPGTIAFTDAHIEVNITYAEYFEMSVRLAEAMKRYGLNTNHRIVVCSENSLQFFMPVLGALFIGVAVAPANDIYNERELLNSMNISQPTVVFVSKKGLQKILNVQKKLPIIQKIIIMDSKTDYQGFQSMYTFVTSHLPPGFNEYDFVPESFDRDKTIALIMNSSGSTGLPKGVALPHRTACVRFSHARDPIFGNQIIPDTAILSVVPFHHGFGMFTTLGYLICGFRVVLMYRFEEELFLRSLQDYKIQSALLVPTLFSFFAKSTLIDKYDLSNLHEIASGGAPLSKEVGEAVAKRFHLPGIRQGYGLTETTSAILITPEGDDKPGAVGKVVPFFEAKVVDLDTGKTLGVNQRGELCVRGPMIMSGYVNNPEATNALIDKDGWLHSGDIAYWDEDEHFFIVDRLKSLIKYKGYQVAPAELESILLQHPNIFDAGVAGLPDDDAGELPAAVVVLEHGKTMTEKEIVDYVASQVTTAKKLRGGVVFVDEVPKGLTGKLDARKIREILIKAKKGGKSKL

Question: Which results are given for `O=C(OCCF)C1=CCC(c2cccc(Cl)c2)O1` (stereo not given)?
Answer: composite z-score [1]: 0.1; composite z-score [2]: 0.628; composite z-score [3]: 0.475; composite z-score [4]: -0.137; composite z-score [5]: 0.134; composite z-score [6]: -0.211; z-score [7]: -0.218; composite z-score (Lefty1): -0.217; composite z-score [8]: 0.177; z-score [9]: 0.08 (inactive)

Question: Which composite z-score [1] does the source give for `Cc1ccc([C@H]2C(C(=O)O)=C[C@@H](C)N2S(=O)(=O)c2ccc(C)cc2)cc1` here?
Answer: 1.72

Question: What about the composite z-score [2] of the same molecule?
Answer: 1.14

Question: And the composite z-score [3]?
Answer: 1.96

Question: What about the composite z-score [4] of the same molecule?
Answer: -1.29

Question: What about the composite z-score [5] of the same molecule?
Answer: -0.742

Question: What about the composite z-score [6] of the same molecule?
Answer: -1.16

Question: What about the z-score [7] of the same molecule?
Answer: -0.321

Question: What about the composite z-score (Lefty1) of the same molecule?
Answer: -1.15

Question: What about the composite z-score [8] of the same molecule?
Answer: 1.32

Question: And the z-score [9]?
Answer: 0.467 (inactive)

Question: Which results are given for `O=C(O)[C@H]1C[C@H]2C(=O)NCC(=O)N2[C@H]1c1ccc(O)cc1`?
Answer: composite z-score [1]: 2.65; composite z-score [2]: -0.722; composite z-score [3]: 0.0888; composite z-score [4]: -0.908; composite z-score [5]: 1.32; composite z-score [6]: 1.05; z-score [7]: 1.97; composite z-score (Lefty1): 0.368; composite z-score [8]: -0.0842; z-score [9]: -1.54 (inactive)

Question: With `O=C1O[C@H](c2ccccc2)[C@H](c2ccccc2)N2[C@H]1[C@@H](C(=O)N1CCN(c3ncccn3)CC1)[C@]1(C(=O)Nc3ccccc31)[C@H]2c1ccc(OCCO)cc1` as the molecule, how does the composite z-score [1] read?
Answer: 1.39

Question: What about the composite z-score [2] of the same molecule?
Answer: 1.19

Question: And the composite z-score [3]?
Answer: 0.429

Question: And the composite z-score [4]?
Answer: -0.206

Question: And the composite z-score [5]?
Answer: 1.34

Question: And the composite z-score [6]?
Answer: 1.43

Question: What about the z-score [7] of the same molecule?
Answer: -0.442

Question: And the composite z-score (Lefty1)?
Answer: 1.12

Question: And the composite z-score [8]?
Answer: 0.0522

Question: And the z-score [9]?
Answer: 0.546 (inactive)

Question: Which results are given for `C=CC[C@@]1(C(=O)O)N=C(c2ccc(OCCCO)cc2)O[C@@H]1c1ccccc1N=[N+]=[N-]`?
Answer: composite z-score [1]: 1.06; composite z-score [2]: 0.811; composite z-score [3]: 0.235; composite z-score [4]: 0.987; composite z-score [5]: 1.1; composite z-score [6]: -0.168; z-score [7]: 0.117; composite z-score (Lefty1): -0.504; composite z-score [8]: 1.36; z-score [9]: -12.9 (active)

Question: With `O=C1N(CCS(=O)(=O)c2ccccc2)Cc2ccccc2C[C@]12N=C(c1ccc(OCCCO)cc1)O[C@@H]2c1ccccc1` as the molecule, how does the composite z-score [1] read?
Answer: 2.51

Question: And the composite z-score [2]?
Answer: 1.08

Question: And the composite z-score [3]?
Answer: 0.342

Question: And the composite z-score [4]?
Answer: 0.356

Question: And the composite z-score [5]?
Answer: 1.5

Question: And the composite z-score [6]?
Answer: 1.91

Question: And the z-score [7]?
Answer: 0.685

Question: And the composite z-score (Lefty1)?
Answer: 0.557

Question: What about the composite z-score [8] of the same molecule?
Answer: 1.13

Question: And the z-score [9]?
Answer: -1 (inactive)

Question: With `CC(C)N1C(=O)[C@@]2(c3ccc([N+](=O)[O-])cc3)CC(=O)N(CC34CC5CC(CC(C5)C3)C4)[C@@H]2c2ccc(CO)cc21` as the molecule, how does the composite z-score [1] read?
Answer: -0.193

Question: And the composite z-score [2]?
Answer: -1.05

Question: What about the composite z-score [3] of the same molecule?
Answer: -0.553

Question: What about the composite z-score [4] of the same molecule?
Answer: -1.1

Question: And the composite z-score [5]?
Answer: 0.0163

Question: What about the composite z-score [6] of the same molecule?
Answer: -0.934

Question: And the z-score [7]?
Answer: 0.58

Question: And the composite z-score (Lefty1)?
Answer: 0.0347

Question: And the composite z-score [8]?
Answer: 1.23

Question: What about the z-score [9] of the same molecule?
Answer: -0.322 (inactive)

Question: Which composite z-score [1] does the source give for `Cc1ccc(S[C@]2(C(=O)NCc3ccccc3)CC(=O)N(Cc3ccccc3)[C@@H]2c2ccc(CO)cc2)cc1` here?
Answer: 3.05

Question: What about the composite z-score [2] of the same molecule?
Answer: 0.0804

Question: What about the composite z-score [3] of the same molecule?
Answer: 0.691

Question: What about the composite z-score [4] of the same molecule?
Answer: -0.909

Question: And the composite z-score [5]?
Answer: -0.211

Question: What about the composite z-score [6] of the same molecule?
Answer: -0.524

Question: What about the z-score [7] of the same molecule?
Answer: 0.561

Question: What about the composite z-score (Lefty1) of the same molecule?
Answer: -1.33

Question: What about the composite z-score [8] of the same molecule?
Answer: -0.425

Question: And the z-score [9]?
Answer: -0.627 (inactive)

Question: For `C=C[C@@H](COC(C)=O)N(Cc1ccc([N+](=O)[O-])cc1)S(=O)(=O)c1ccc(Br)cc1`, which composite z-score [1] is on record?
Answer: 1.6

Question: What about the composite z-score [2] of the same molecule?
Answer: 1.17

Question: What about the composite z-score [3] of the same molecule?
Answer: 0.079

Question: What about the composite z-score [4] of the same molecule?
Answer: 0.958

Question: And the composite z-score [5]?
Answer: 0.631

Question: What about the composite z-score [6] of the same molecule?
Answer: 0.54

Question: What about the z-score [7] of the same molecule?
Answer: 1.6

Question: And the composite z-score (Lefty1)?
Answer: 0.321

Question: And the composite z-score [8]?
Answer: 1.09

Question: And the z-score [9]?
Answer: -1.19 (inactive)

Question: Which results are given for `CC(C)c1ccc(NN2C(C(O)c3c(F)cccc3Cl)C=CC3C(=O)N(c4ccccc4)C(=O)C32)cc1` (stereo not given)?
Answer: composite z-score [1]: 0.825; composite z-score [2]: 1.13; composite z-score [3]: 0.823; composite z-score [4]: 0.935; composite z-score [5]: 1.02; composite z-score [6]: -0.0904; z-score [7]: -1.27; composite z-score (Lefty1): -0.0553; composite z-score [8]: 0.959; z-score [9]: -1.12 (inactive)
